# Source: PubChem BioAssay AID1494156 (National Center for Advancing Translational Sciences (NCATS), 2020)
# Inconclusive results are not listed. The source made the active and inactive calls. Calls follow the shape of the full dose curve.
# Assay: VSV-G qHTS counterscreen for inhibitors of MERS-S pseudo-typed particle cell entry
# Conditions: VSV-G pseudotyped particle cell entry, luciferase counterscreen; series mostly up to 57.1 µM
row,SMILES,Potency
1,COc1ccc(Cc2nccc3cc(OC)c(OC)cc23)cc1OC,3.04 µM (active)
2,O=C(Nc1ccc(Cl)cc1)Nc1ccc(Cl)c(C(F)(F)F)c1,10.8 µM (active)
3,CCCCc1oc2ccccc2c1C(=O)c1cc(I)c(OCCN(CC)CC)c(I)c1,24.1 µM (active)
4,C[C@@H]1CCO[C@H]2Cn3cc(C(=O)NCc4ccc(F)cc4F)c(=O)c(O)c3C(=O)N12,0.0015 µM (active)
5,CCN(CC)CCNC(=O)c1c(C)[nH]c(/C=C2\C(=O)Nc3ccc(F)cc32)c1C,7.64 µM (active)
6,NCCNc1ccc(NCCN)c2c1C(=O)c1ccncc1C2=O,21.5 µM (active)
7,CCCCCCCCCCCCOCCOCCOCCOCCOCCOCCOCCOCCOCCO,5.41 µM (active)
8,CC[C@H](C)C(=O)O[C@H]1C[C@@H](C)C=C2C=C[C@H](C)[C@H](CC[C@@H]3C[C@@H](O)CC(=O)O3)[C@H]21,inactive
9,CO[C@@]12[C@H](COC(N)=O)C3=C(C(=O)C(C)=C(N)C3=O)N1C[C@@H]1N[C@@H]12,0.857 µM (active)
